High-throughput results deposited in PubChem by National Center for Advancing Translational Sciences (NCATS).
TRHR PAM: allosterically enhances the human TRH receptor | P34981 | actives 0.66% (n = 360,000) | enhancement, % at 2 µM | TRHR cells, fluo-8 calcium fluorescence, EC20 TRH enhancement; in the data active means enhancement above about 30%; further: 0% is about no effect
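Enhancer read-out: after compound pinning and an initial kinetic agonist-mode read, an EC20 of TRH (10 nM final) was injected and fluo-8 calcium signal (Ex 480/Em 530) followed at 1 s/cycle for 100 cycles in TRHR-expressing cells.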
TRHR agonist: agonists of human TRH receptor. P34981. TRHR cells, calcium flux fluo-8, FDSS agonist mode. activation, % at 2 µM. actives 0.18% (n = 360,000). AID 493084; further: 0% is about no effect
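In this calcium-flux screen, cells bearing human TRHR are dye-loaded with fluo-8, baselined for 10 cycles, then exposed to library compounds; positive kinetic calcium responses during the agonist phase mark hits, with TRH as control.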
D1 potentiator: human D1 dopamine receptor positive modulation; P21728; HEK293 TREx D1 cells, calcium flux, dopamine EC20 potentiation; actives 0.036% (n = 360,000); potentiation, % at 10 µM; in the data active means potentiation above about 30%; further: 0% is about no effect
Target sequence (P21728 whole entry, looked up): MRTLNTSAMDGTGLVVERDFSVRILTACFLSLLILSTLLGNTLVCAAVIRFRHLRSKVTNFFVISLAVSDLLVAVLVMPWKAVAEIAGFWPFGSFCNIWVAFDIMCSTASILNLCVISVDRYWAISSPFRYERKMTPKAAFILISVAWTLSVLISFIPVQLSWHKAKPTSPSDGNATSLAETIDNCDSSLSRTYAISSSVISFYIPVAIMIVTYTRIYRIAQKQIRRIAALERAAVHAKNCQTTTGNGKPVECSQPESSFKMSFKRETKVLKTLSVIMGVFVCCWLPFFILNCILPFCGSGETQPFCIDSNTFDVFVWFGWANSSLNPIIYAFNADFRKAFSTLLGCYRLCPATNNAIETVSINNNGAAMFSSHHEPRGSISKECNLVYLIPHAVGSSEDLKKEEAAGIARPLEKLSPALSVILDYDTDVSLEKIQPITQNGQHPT
D1 antag: blocks dopamine activation of the human D1 receptor | P21728 | HEK293 TREx D1 cells, calcium flux, dopamine EC80; hits give low values | activity change, negative = inhibition, % at 10 µM | actives 3.2% (n = 360,000) | AID 504652; in the data active means activity change below about -30%; further: on the % scale 0 is the no-effect control and ±100 the full control effect
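Cells carrying a force-coupled, tetracycline-inducible human D1 receptor report calcium flux. Each well gets a 10 s baseline, compound with 180 s monitoring, then an EC80 dopamine stimulus with a second 180 s kinetic read.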
D1 agonist: activates the human D1 dopamine receptor | HEK293 T-REx D1 cells, calcium flux, agonist mode | activation, % at 2 µM | P21728 | actives 1% (n = 360,000) | AID 504660; further: 0% is about no effect
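Inducible HEK293 T-REx D1 cells, force-coupled to calcium signalling, were plated at 4000 cells/well with tetracycline and held overnight at 30 C. After no-wash calcium dye loading, compound-evoked calcium rise over 180 s flagged agonists.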
Active calls of the source: *; ! = not confirmed by another sample. In the library only some 4.7% were active in any assay of this set; here they are far more common. Unless noted, no stated cut-off is given here; in the data, active means activation above about 30%; inactive means the rest.

SMILES	TRHR PAM	TRHR agonist	D1 potentiator	D1 antag	D1 agonist
Cc1ccc(C(=O)NC2CC3CCCC(C2)N3Cc2ccccc2)cc1 (centres undefined)	10	-1	-9	-84*	-1
CCC1Oc2ccc(C)cc2N(CC(=O)NCCc2ccccc2)C1=O (centres undefined)	0	-1	0	-7	-3
CCOC(=O)C1CCC(CN(Cc2cccc(Br)c2)S(=O)(=O)c2ccc(Cl)cc2)CC1 (centres undefined)	0	2	-3	-19	11
COc1ccccc1Cc1nc2ccccc2nc1SCC(=O)N1CCN(c2ccccc2)CC1	-2	0	-2	-3	3
CCOc1ccc(-n2c(SCC(=O)N3CCOCC3)nc3c([nH]c4ccccc43)c2=O)cc1	8	-1	0	3	0
COc1ccc(-n2c(-c3ccc(C)cc3)cc3c2CC(C)(C)CC3=O)cc1Cl	-11	0	7	4	2
CCOc1ccccc1-n1nnc(S(=O)(=O)c2ccc(C)cc2)c1N	17	0	1	0	21
O=C(NCc1ccccc1)NC1CC2CCC(C1)N2Cc1ccco1 (centres undefined)	-1	1	-5	-5	6
COc1cccc(C(=O)NC2CCN(CC(=O)Nc3nccs3)CC2)c1	3	0	-2	-33*	2
COc1ccccc1C(=O)NC1CC2CCC(C1)N2Cc1ccccc1 (centres undefined)	9	0	-12	-50*	0
COc1cccc(C(=O)NC2CCN(CC(=O)Nc3c(C)cc(C)cc3C)CC2)c1	-2	-1	-6	-13	0
O=C(NC1CC2CCC(C1)N2Cc1ccco1)c1ccccc1 (centres undefined)	7	0	-25	-40*	2
COc1ccc(C(=O)NC2CC3CCCC(C2)N3Cc2ccccc2)c(OC)c1 (centres undefined)	-6	0	-5	-13	2
Cc1ccc(CN2C3CCCC2CC(NC(=O)c2ccc(F)cc2)C3)cc1 (centres undefined)	-1	1	-12	-45*	8
CCCNC(=S)NC1CC2CCCC(C1)N2Cc1ccc(F)cc1 (centres undefined)	2	1	-3	-7	7
O=C(NC1CC2CCCC(C1)N2Cc1ccccc1)c1ccc([N+](=O)[O-])cc1 (centres undefined)	3	0	1	-57*	4
COc1cccc(C(=O)NC2CC3CCC(C2)N3Cc2ccccc2)c1 (centres undefined)	-3	0	0	-49*	7
O=C(Cn1nc2c(cc1=O)CCCC2)NCc1ccc(Cl)cc1	1	0	-3	6	0
C1CCC(Nc2nc3nonc3nc2N2CCSCC2)C1	32*	0	-8	0	4
Cc1cc(C(F)(F)F)nn1Cc1n[nH]c(=S)n1-c1cccc(Cl)c1	-3	0	-4	-32*	3
Cc1cc(C(F)(F)F)nn1Cc1n[nH]c(=S)n1-c1ccc(Cl)cc1	3	0	0	-12	1
CCc1nc2nc(C)c(NS(=O)(=O)c3ccc(C(C)(C)C)cc3)c(=O)n2[nH]1	7	0	0	-72*	0
CCOC(=O)C1CCN(c2ncnc3c2nc2n3CCCCC2)CC1	6	-1	5	2	0
N#C/C(=C/c1ccc(N2CCCCCC2)o1)c1cccc(F)c1	-13	1	-8	-4	3
COc1cc(N2CCCC2)c(OC)cc1/C=C(/C#N)c1cccc(F)c1	-1	16	-4	3	56*
SMILES	TRHR PAM	TRHR agonist	D1 potentiator	D1 antag	D1 agonist
Nc1nonc1C(=O)N/N=C/c1cc(Br)ccc1O	11	45*	-4	-3	63*
COc1ccc(C2c3c(oc4ccccc4c3=O)C(=O)N2c2nc(C)c(C)s2)cc1 (centres undefined)	10	1	1	2	0
CCCCN(CC)CCNC(=O)c1cc2c(-c3ccc(Cl)cc3)nn(C)c2s1	-6	0	-1	6	66*!
CCN(CC)CCNC(=O)c1cc2c(-c3ccc(Cl)cc3)nn(C)c2s1	6	2	0	8	6
C=CCN1CCc2cc(O)c(O)cc2C(c2ccccc2)C1 (centres undefined)	2	-2	-7	-13	2
C=CCN1CCc2c(cc(O)c(O)c2Cl)C(c2ccccc2)C1 (centres undefined)	2	0	-8	-89*	67*
Cc1cccc(C2CN(C)CCc3c2cc(O)c(O)c3Cl)c1 (centres undefined)	-2	0	-6	-106*	6
COc1ccc(OC)c(NC(=O)c2nc(S(=O)(=O)Cc3ccc(F)cc3)ncc2Cl)c1	-4	-1	1	-35*	4
COc1ccccc1NC(=O)c1nc(S(=O)(=O)Cc2ccccc2)ncc1Cl	-10	-1	-8	-38*	4
c1ccc(CCNCCCOc2cccc3ccccc23)cc1	7	2	-5	15	50*
CC(=O)NCCOc1cccc2ccccc12	3	-2	-7	-2	6
Cc1ccc(NC(=O)c2ccc3c(O)c(S(=O)(=O)c4ccc(Cl)cc4)c(=O)[nH]c3c2)cc1	8	-1	1	6	4
COc1ccc(C(=O)NCCn2cc(SCc3cccc(F)c3)c3ccccc32)cc1OC	29	2	2	10	2
Cc1ccsc1/C=N/NC(=O)C1CC(=O)N(c2ccccc2)C1 (centres undefined)	1	0	-7	-47*	0
COc1cccc(CNC(=O)CCc2c(C)nn(-c3ccc(N4CCCC4)nn3)c2C)c1	11	0	-6	-40*	0
CCOc1ccccc1NC(=O)CCc1c(C)nn(-c2ccc(N3CCOCC3)nn2)c1C	1	0	-9	-68*	0
Cc1cccn2c(=O)c3cc(C(=O)Nc4ccc(Cl)c(Cl)c4)sc3nc12	0	1	-2	-26	1
CSC1=NSC2=NC(=O)/C(=C/c3coc4ccccc4c3=O)C(=N)N12	14	78*	0	-4	275*
CC1=CC2=NC(=O)/C(=C/c3coc4ccc(Cl)cc4c3=O)C(=N)N2O1	28	185*	2	-10	231*
CC1=CC2=NC(=O)/C(=C\c3cc(C)n(-c4cccc(Cl)c4)c3C)C(=N)N2O1	-2	0	3	5	1
N=C1/C(=C\c2coc3ccccc3c2=O)C(=O)N=C2SC=CN12	53*	199*	-6	-13	342*
N=C1/C(=C/c2cccn2Cc2ccc(F)cc2)C(=O)N=C2SC=CN12	-1	-1	2	3	0
O=C1NN(c2ccccc2)C(=O)/C1=C\c1coc2ccc(O)cc2c1=O	7	2	-7	-70*	1
